Screens (PubChem BioAssay)
NPC1 prom act – qHTS Assay for NPC1 Promoter Activators; Huh7 NPC1 promoter luciferase reporter, 24 h; Potency, µM (top dose mostly 9.22 µM), without a hit: at the top dose activation, hits mostly activators; 2.4% of 320,000 active; AID 485313, 2010; also: % of control where 0% means no effect; nearly all actives have a fitted effect of over 60% in size
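Luminescence read-out of NPC1 promoter-driven luciferase in stably transfected Huh7 cells; compounds delivered in DMSO and left 24 h at 37C, 5% CO2, qHTS titration format.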
SMN2 splice up – qHTS Assay for Enhancers of SMN2 Splice Variant Expression | HEK293 SMN2-luciferase splicing reporter, luminescence, 30-36 h | Potency, µM (series often up to 46.1 µM), for the others: top-dose activity change, positive = activation, actives largely listed as activators | 2.8% of 210,000 active; also: % of control where 0% means no effect; nearly all actives have a fitted effect of over 55% in size
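qHTS luciferase splicing reporter: luminescence rises when SMN2 exon 7 is included in transfected HEK293 cells. Compound exposure lasted 30-36 h at 37C, with 4.5 mM final sodium butyrate as control, followed by a ONE-Glo read.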
p53 reactivator – qHTS assay for re-activators of p53 using a Luc reporter. H1299 p53-A138V BP100-luciferase reporter, luminescence, 24 h. 0.063% of 320,000 active. AID 504706, 2011. Potency, µM (highest dose often 92.2 µM), inactives show at the highest dose activity change, positive = activation, most hits filed as activators; also: % of control where 0% means no effect; nearly all actives have a fitted effect of over 45% in size
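p53-null H1299 cells stably carrying temperature-sensitive p53-A138V and a BP100-luciferase reporter were pinned with compounds (4-point, 1:5 series) and held 24 hrs at 37 deg C. Luminescence was read 10 min after detection reagent.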
ELG1 genotoxic – qHTS screen for small molecules that induce genotoxicity in human embryonic kidney (HEK293T) cells expressing luciferase-tagged ELG1; 1.3% of 330,000 active; Potency, µM (series often up to 46 µM), for inactives: at the highest dose activity change, positive = activation, usual class: activators; HEK293T ELG1-luciferase reporter, luminescence, 16 h; also: % of control where 0% means no effect; nearly all actives have a fitted effect of over 60% in size
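Genotoxicity was scored as increased ELG1-luciferase reporter signal, measured by ONE-Glo luminescence (30 min, room temperature). Compound or vehicle exposure of the HEK293T reporter cells lasted 16 hr at 37°C.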
FLuc counter – qHTS profiling assay for firefly luciferase inhibitor/activator using purifed enzyme and Km concentrations of substrates (counterscreen for miR-21 project) | Luciferin 4-monooxygenase (Photinus pyralis), P08659 | purified FLuc, Km substrates, luminescence inhibition | Potency, µM (top dose mostly 57.5 µM), for inactives: at the highest dose activity change, negative = inhibition, most hits filed as inhibitors | 6.9% of 360,000 active | AID 588342, 2011;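 also: plate controls were vehicle for no effect and reference inhibitor for full effect; nearly all actives have a fitted effect of over 55% in size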
Target sequence (P08659 whole entry, looked up): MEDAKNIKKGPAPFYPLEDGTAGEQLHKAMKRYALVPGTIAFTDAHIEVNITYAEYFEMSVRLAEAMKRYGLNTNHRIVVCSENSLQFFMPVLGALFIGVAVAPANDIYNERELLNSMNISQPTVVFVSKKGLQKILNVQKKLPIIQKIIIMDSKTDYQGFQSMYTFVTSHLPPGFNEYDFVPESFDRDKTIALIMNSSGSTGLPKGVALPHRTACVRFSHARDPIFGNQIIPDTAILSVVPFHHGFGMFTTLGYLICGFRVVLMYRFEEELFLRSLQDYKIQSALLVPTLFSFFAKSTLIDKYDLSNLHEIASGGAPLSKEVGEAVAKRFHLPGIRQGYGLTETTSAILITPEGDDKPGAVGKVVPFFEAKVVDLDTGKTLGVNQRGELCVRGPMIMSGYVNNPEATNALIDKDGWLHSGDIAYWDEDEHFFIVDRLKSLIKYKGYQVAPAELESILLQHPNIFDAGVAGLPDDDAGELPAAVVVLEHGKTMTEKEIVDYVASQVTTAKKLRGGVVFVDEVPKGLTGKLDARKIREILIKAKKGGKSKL
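Purified P. pyralis luciferase, 10 nM final, with Km-level 10 uM D-luciferin and 10 uM ATP in 50 mM Tris acetate pH 7.5, 10 mM Mg acetate, 0.01% Tween-20, 0.05% BSA; 6-point qHTS titration about 60 µM downward; luminescence read.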
Rab9 prom act – qHTS Assay for Rab9 Promoter Activators | AID 485297, 2010 | Huh7 Rab9 promoter-luciferase reporter, luminescence, 24 h | 2.8% of 320,000 active | Potency, µM (doses to about 9.22 µM), for inactives: top-dose activation, negative = inhibition, actives largely listed as activators; also: % of control where 0% means no effect; nearly all actives have a fitted effect of over 60% in size
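Stable Rab9-luc Huh7, 1500 cells/well, 2 h settle; cmpd in DMSO, 24 h, 37 °C/5% CO2; luciferase reagent 10 min RT; luminescence.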
The depositor's hits bear a star; ? = inconclusive; nt = not tested or not shown; [ ] = remark or other dose. Shown are actives, neighbours in structure and some others; about 7.3% of the full set was active somewhere. Calls follow the shape of the dose curve; as a rule, active = well fitted curve in the direction sought with a large enough effect; inconclusive = small, poorly fitted or top-dose-only effect, or another doubt; inactive = no such curve, though single readings can be large; an effect the other way counts as inactive or inconclusive. Potency is read from the fitted curve at half-maximal effect.

SMILES	NPC1 prom act	SMN2 splice up	p53 reactivator	ELG1 genotoxic	FLuc counter	Rab9 prom act
COc1ccc2nc(NC(=O)c3ccccc3[N+](=O)[O-])sc2c1	27.1%	nt	nt	5.9%	?	?
CC(C)CN1CCC(Oc2cccc(C(=O)NCCc3ccccc3)c2)CC1	0.2%	nt	39.8µM*	20.2%	?	-0.2%
CC(=O)Nc1ccc(Oc2ccc3nc(C)[nH]c3c2)cc1	0.4%	-39.3%	3.3%	1.8%	-0.3%	-4.8%
N#Cc1cccc(NCC(=O)Nc2ccc3c(c2)OCCO3)c1	0.631µM*	12.6µM*	?	2.31µM*	6.01µM*	0.398µM*
CCOc1ccc(CNC(=O)C2Cc3ccccc3N2C(=O)CC)cc1 (configuration not stated)	nt	nt	nt	nt	6.4%	nt
O=C(Cn1cc(SCc2cccc(Cl)c2)c2ccccc21)N1CCCCCC1	nt	nt	nt	nt	-4.9%	nt
Cc1onc(C(=O)Nc2sc3c(c2C#N)CCCC3)c1[N+](=O)[O-]	3.0%	nt	?	6.6%	13.5µM*	?
O=C(Nc1cccc(-c2csc(-c3ccccc3)n2)c1)c1cccs1	3.9%	-22.8%	3.7%	-11.8%	10.7µM*	-0.7%
CSc1ccc(C2N=C(c3ccccc3)NO2)cc1 (configuration not stated)	1.26µM*	nt	?	?	8.49µM*	1.78µM*
CCOC(=O)N1CCN(c2nc(-c3ccc(F)cc3)cs2)CC1	-2.5%	?	?	?	19µM*	-1.7%
CCCc1ccc2oc(C(=O)N3CCC(COC)C3)c(C)c2c1 (configuration not stated)	2.82µM*	nt	7.5%	?	12µM*	2.82µM*
Cc1cccc(CNc2ccnc(-c3ccccc3CN(C)C)n2)c1	nt	-50.6%	nt	nt	nt	nt
CC(C)Cc1ccc(-c2cc(=O)[nH][nH]2)cc1	0.2%	0.3%	13.7%	4.0%	16.9µM*	16.7%
CSCC(=O)N1CCCC(CNC(=O)c2ccc(-c3ccccc3)cc2)C1 (configuration not stated)	2.3%	nt	-2.0%	-6.4%	21.3µM*	-2.1%
Cc1ccc(NC(=O)c2nnn(Cc3ccccc3)c2N)cc1C	nt	22.5%	nt	nt	-0.5%	nt
O=C(O)/C(=C\C(=O)c1ccccc1)Nc1ccccc1	?	nt	?	16.0%	?	28.6%
COc1ccc2c(C)nc(Nc3nc(C)c(C)c(=O)[nH]3)nc2c1	?	3.5%	?	?	9.53µM*	?
CN(C)c1ccc(C(CNS(=O)(=O)c2ccc(Br)cc2)N2CCOCC2)cc1 (configuration not stated)	nt	nt	nt	nt	-5.9%	nt
O=C(CN1C(=O)c2ccccc2S1(=O)=O)c1ccc2c(c1)OCCO2	-36.5%	nt	-15.7%	-11.5%	5.36µM*	-47.0%
Cc1cc(NC(=O)CN(C)S(=O)(=O)c2ccc3c(c2)CCC(=O)N3)ccc1Br	nt	-43.1%	nt	nt	?	nt
Cc1cccc(C)c1NC(=O)CCC(=O)N1Cc2ccccc2Oc2ncccc21	nt	nt	nt	nt	-7.6%	nt
O=C(CSc1ncnc2ccccc12)N1CCCC1	16.3%	6.1%	?	?	?	27.8%
CCc1ccc(NC(=O)Nc2cccs2)cc1	1.12µM*	14.1µM*	?	?	0.849µM*	0.794µM*
Cc1nc(-c2ccc([N+](=O)[O-])cc2)nc2[nH]ccc(=O)c12	1.12µM*	nt	21.3%	?	5.36µM*	1.12µM*
CCN(CC)S(=O)(=O)c1ccc2oc(Nc3ccccc3)nc2c1	?	nt	18.9%	?	15.1µM*	?
SMILES	NPC1 prom act	SMN2 splice up	p53 reactivator	ELG1 genotoxic	FLuc counter	Rab9 prom act
O=C(NCc1ccccc1)c1cccnc1	-6.0%	nt	-5.8%	-1.0%	1.0%	-5.5%
COC(=O)c1c(-c2cccnc2)csc1NC(=O)c1cc(C)on1	2µM*	11.2µM*	?	?	6.01µM*	1.78µM*
Nc1ccc2nc(-c3ccc(N)c(Cl)c3)[nH]c2c1	?	?	?	?	6.01µM*	2.82µM*
C=CCN1c2ccccc2[C@]23C[C@@H](C(=O)OC)N(S(=O)(=O)c4ccc(Br)cc4)C2=NC(C(=O)OC)=C(C(=O)OC)[C@H]13	nt	-0.8%[9.22 µM]	nt	nt	nt	nt
Cc1cccc(NC(=S)NNC(=O)c2csc(C)c2)c1	14.5%	nt	?	14.4%	8.49µM*	?
N=C(N)SCc1nc(-c2ccc(Cl)cc2)no1	nt	-0.4%[9.22 µM]	nt	nt	nt	nt
N/C(=N\OC(=O)c1cccc(Cn2cc(C(F)(F)F)ccc2=O)c1)c1ccc(Cl)cc1	21.7%	nt	2.4%	-3.7%	15.1µM*	1.3%
CCN(C(=O)Cn1nc(Cc2cccnc2)c2ccccc2c1=O)c1cc(C)ccc1C	nt	-38.4%	nt	nt	-1.1%	nt
Brc1ccc(C=Nc2ccc(Nc3ccccc3)cc2)s1	-10.6%	16.9%	5.5%	6.8%	23.9µM*	-3.9%
CC(=O)c1sc(NC(=O)C(C)(C)C)nc1C	-2.4%	-7.7%	-2.0%	1.6%	-2.0%	1.2%
O=C(NC(=S)Nc1cccc(O)c1)c1ccco1	?	nt	?	?	10.7µM*	?
COc1ccc(-n2c(=O)c3c(c4cc(OC)ccc4n3C)n(Cc3cc(C)ccc3C)c2=O)cc1	nt	nt	nt	nt	0.1%	nt
COc1ccc2nc(-c3ccccn3)[nH]c2c1	1.26µM*	nt	nt	5.17µM*	6.75µM*	2µM*
COc1ccccc1OCCn1cc(/C=N/NC(N)=S)c2ccccc21	1.1%	-9.4%	-2.0%	-8.8%	-5.5%	-7.3%
Cc1ccc(C(=O)N/C(=C\c2ccc(-c3cc(Cl)ccc3Cl)o2)C(=O)NCc2cccnc2)cc1	?	8.3%	10.7%	4.8%	19µM*	?
COC(=O)C1(CC(C)C)C=C2C(=C(c3ccccc3)C(=O)C2C)CN1 (configuration not stated)	nt	-14.7%	nt	nt	nt	nt
COc1ccc(NC(=O)NC2CCCc3ccccc32)cc1OC (configuration not stated)	?	nt	?	6.51µM*	?	0.0%
Cc1ccc(NC(=S)N2CCC(c3ccccc3)C2)c(Cl)c1 (configuration not stated)	0.501µM*	11.2µM*	25.2%	2.31µM*	1.51µM*	0.282µM*
CCc1ccccc1NC(=O)Cn1c(=O)n(Cc2ccco2)c(=O)c2ccccc21	nt	0.1%	nt	nt	-4.4%	nt
N#Cc1c(NC(=O)c2ccc(-c3ccccc3[N+](=O)[O-])o2)sc2c1CCCC2	-2.4%	-29.5%	2.6%	0.8%	10.7µM*	13.9%
COc1cc(/C=C/C(=O)c2ccc(Cl)s2)cc(OC)c1O	-1.7%	-26.1%	-11.2%	-2.2%	?	-4.0%
NS(=O)(=O)c1ccc(N/C=C\C(=O)c2ccncc2)cc1	9.0%	nt	5.2%	1.7%	-11.5%	-2.4%
CC(C)Oc1ccc(S(=O)(=O)N2CCCCC2)cc1NC(=O)C1CCC1	-4.1%	nt	3.8%	-0.9%	-0.8%	-2.4%
